# Compound activity from PubChem.
# This is one part of a sample in which hits are shown more often than they occur.
# ROC1-CUL1 inh: inhibitors of human ROC1-CUL1 ubiquitin ligase activity. E3 ubiquitin-protein ligase RBX1 (Homo sapiens) + Cullin-1 (Homo sapiens), P62877+Q13616. in vitro K48 di-Ub FRET, acceptor:donor ratio, 45 min. inhibition, % at 10 µM. hit rate 0.6% among 140,000. AID 1347404, 2020; in the data active = inhibition above about 25%
# Target sequence (P62877 whole entry, looked up): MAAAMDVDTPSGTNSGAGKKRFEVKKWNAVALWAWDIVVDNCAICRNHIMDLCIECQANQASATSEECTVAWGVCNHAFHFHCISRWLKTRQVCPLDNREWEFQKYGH
# Target sequence (Q13616 whole entry, looked up): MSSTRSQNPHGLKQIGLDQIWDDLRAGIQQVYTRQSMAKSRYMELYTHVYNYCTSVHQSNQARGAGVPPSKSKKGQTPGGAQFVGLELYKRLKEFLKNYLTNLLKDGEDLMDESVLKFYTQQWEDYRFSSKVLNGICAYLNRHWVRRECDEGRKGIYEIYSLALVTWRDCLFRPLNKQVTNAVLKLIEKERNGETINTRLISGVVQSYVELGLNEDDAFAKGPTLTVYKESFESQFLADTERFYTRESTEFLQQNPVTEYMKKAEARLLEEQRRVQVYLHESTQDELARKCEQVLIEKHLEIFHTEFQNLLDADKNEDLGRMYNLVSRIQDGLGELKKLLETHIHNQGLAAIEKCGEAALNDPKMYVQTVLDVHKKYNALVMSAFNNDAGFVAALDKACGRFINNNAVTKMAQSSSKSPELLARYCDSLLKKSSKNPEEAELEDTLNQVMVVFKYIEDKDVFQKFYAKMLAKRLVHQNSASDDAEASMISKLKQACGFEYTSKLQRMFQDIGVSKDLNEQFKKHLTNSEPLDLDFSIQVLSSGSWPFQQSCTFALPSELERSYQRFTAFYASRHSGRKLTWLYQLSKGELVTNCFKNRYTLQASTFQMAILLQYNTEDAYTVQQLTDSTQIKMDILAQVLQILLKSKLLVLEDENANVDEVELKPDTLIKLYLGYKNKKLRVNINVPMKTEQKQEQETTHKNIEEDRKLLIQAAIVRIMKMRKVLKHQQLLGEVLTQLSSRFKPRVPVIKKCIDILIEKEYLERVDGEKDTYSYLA
# A number is an active result; . = inactive.
SMILES,ROC1-CUL1 inh
Cc1ccc2c(C(=O)N(C)C(C)c3ccncc3)cc(-c3cnn(C)c3)nc2c1C (stereo not drawn),.
O=[N+]([O-])c1ccc(C2C3CC=CC3c3c4c(cc5ccccc35)C3C=CCC3CN42)cc1 (stereo not drawn),.
CCN=C1CC=CC=C(C(=O)/C=C/c2ccc(C(F)(F)F)cc2)C1=O,.
O=C(Cn1nc(-c2ccccc2)oc1=S)Nc1cc(C(F)(F)F)ccc1Cl,.
C=CCC1(NCc2ccccc2)CCCCCC1,.
O=C1C2C(c3ccc(Br)cc3)OC3(C(=O)c4ccccc4C3=O)C2C(=O)N1c1ccc(Oc2ccc(Cl)cc2)cc1 (stereo not drawn),.
O=C1N(Cc2cccc(F)c2F)CCCC1(O)CNC1CCCC1 (stereo not drawn),94
CN=C1CC=CC=C(C(=O)/C=C/c2ccccc2)C1=O,84.2
O=C(c1cccc2c1Oc1nc3ccccc3nc1O2)N1CCOCC1,.
COc1cc(/C=C2\C(=O)N(c3ccc(Cl)cc3)N=C2C(F)(F)F)ccc1OC(=O)c1ccco1,.
O=C1C2=C(CCCC2)C(=O)N1c1ccc(Cl)c2c1CCCC2,.
C(=N\N(c1ccccc1)c1ccccc1)/c1ccco1,.
COc1cccc(-c2n[nH]c3c2CN(Cc2ccoc2)CC3)c1,.
O=C1N=C(Cc2ccc(OCc3cccc4ccccc34)c(I)c2)C(=O)N1,.
CC1=NN(c2ccc(C)c(C)c2)C(=O)/C1=C\c1ccc(-c2ccc(S(=O)(=O)c3nccs3)cc2)o1,.
Cc1cc(C(=O)O)ccc1-n1c(C)ccc1C,99.5
CSc1ccc(C(=O)NCc2nc(-c3ccc(NC(=O)Cc4ccccc4)cc3)oc2C)cc1,.
Cc1ccc(NS(=O)(=O)c2ccccc2)c(O)c1,.
COc1ccc(N2CCN(C(=O)c3c(Cl)cccc3Cl)CC2)cc1,.
CC(C)C(C(=O)O)N1C(=O)/C(=C\c2ccco2)SC1=S (stereo not drawn),102
Cc1cc(C)n(/N=C/c2cccc(Cl)c2Cl)c(=O)c1C#N,.
O=C1NC(=S)NC(=O)C1=Cc1cc2c(cc1Cl)OCO2,.
O=C(Nc1ccccc1COC(=O)c1cccs1)c1cccs1,.
COc1ccc(S(=O)(=O)Oc2ccc3ccccc3c2/C=N/N=C2\NC(=O)C(C)S2)cc1 (stereo not drawn),.
CCCC(=O)Nc1ccc(C(=O)NNC(=O)CCC(=O)O)cc1,.
SMILES,ROC1-CUL1 inh
O=c1c(-c2ccccc2)c1-c1ccccc1,.
Cc1ccc(C2=NN(CC#N)C(=O)SC2)cc1,.
COc1ccccc1/C=C/C(=O)C1C=C(Br)C=CC(=O)C1=O (stereo not drawn),.
CC(C)(c1ccccc1)c1ccc(OCC(=O)Nc2ccc(N3CCOCC3)cc2)cc1,.
CCc1cccc(C)c1NC(=O)c1nnn(-c2ccc(F)cc2)c1C,.
O=C(Nc1ccc(-c2ccccc2C(F)(F)F)s1)C(F)(F)F,.
COc1cc(C2C(C(=O)c3cc4ccccc4o3)C(=O)C(=O)N2c2nc3c(C)cc(C)cc3s2)ccc1OCc1ccccc1 (stereo not drawn),.
CCOc1cc(/C=C2\C(=O)NN(c3cccc(Cl)c3)C2=O)c(Br)c(Br)c1O,62.2
COc1cc(Cl)cc(C=C2C(=O)N(C)C(=O)N(C)C2=O)c1O,.
Cc1ccc(-c2ccccc2)n1-c1ccc(Cl)c(C(=O)O)c1,.
c1ccc(CSc2nc3ccccc3o2)c(CSc2nc3ccccc3o2)c1,.
COc1ccc(CN2CCC(c3ccc(Cl)cc3)CC2)cc1OC,.
O=C1c2ccccc2NC1C=NCCO (stereo not drawn),.
O=C(COc1ccc2c(c1)CCC2)N1CCN(c2ccccc2)CC1,.
CC(C)CCCC(C)C1CCC2C3CC([N+](=O)[O-])=C4C[C@@H](Cl)CCC4(C)C3CCC12C (stereo partly drawn),.
CCOC(=O)c1c(C)n(-c2ccccc2)c(C)nc1=S,.
CN(Cc1ccccc1)S(=O)(=O)c1ccc(NC(=S)NC(=O)c2ccc(Cl)cc2Cl)cc1,.
COc1ccc(Nc2nc(N)nnc2-c2ccccc2)cc1,.
Cn1c2ccccc2c2cc(/C=C/c3nc4ccccc4s3)ccc21,.
Cc1ccc(C(=O)O)cc1-n1c(C)ccc1-c1ccccc1,.
CCC(=O)Nc1ncc2c(n1)CC(c1ccc(C(C)(C)C)cc1)CC2=O (stereo not drawn),.
O=[N+]([O-])c1ccc(O)c(C=Nc2cc(Cl)cc(Cl)c2)c1,.
CCOc1cc(/C=C2\C(=O)NN(c3ccc(Cl)cc3)C2=O)cc(I)c1O,.
CC(C)CN1C(=O)C(Cc2ccc(-c3cccc(C(=O)O)c3)o2)=NC1=S,28.2
NS(=O)(=O)c1ccc(-c2ccc(/C=C3/C(=O)NN(c4cccc(F)c4)C3=O)o2)cc1,43.6
SMILES,ROC1-CUL1 inh
CN1C(=O)/C(=C/c2ccc(-c3ccc(C(=O)O)cc3)o2)SC1=Nc1ccc(C(=O)O)cc1,28.5
COC1CCCN(C(=O)c2csc3nc(-c4cccc(C(F)(F)F)c4)cn23)C1 (stereo not drawn),.
CCN=C1CC=CC=C(C(=O)/C=C/c2ccccc2OC)C1=O,87
COC(=O)c1c(C(=O)OC)c2c3ccccc3ccn2c1C#N,.
CC(C)N1C(=O)/C(=C/c2ccc3c(c2)OCO3)C(=O)N(Cc2ccco2)C1=O,101.8
Cc1ccc(N2NC(=O)/C(=C/c3ccccc3OCc3ccccc3)C2=O)cc1,.
Cc1cc(C(=O)Nc2ccc(S(=O)(=O)N3CCCC(C)C3)cc2)no1 (stereo not drawn),.
CN(C)CC/C=C1/c2cc(Br)ccc2CSc2ccccc21,.
Cc1ccc(C)c(NC(=O)CCn2nc(C)c3c(C)n(-c4ccccc4)nc3c2=O)c1,34
CC(=O)Oc1ccc(-n2c(C)cc(/C=C3\C(=O)N(c4ccccc4)N=C3C)c2C)cc1,.
Nc1nc(SCc2ccccc2F)n[nH]1,.
Cc1c([N+](=O)[O-])c([N+](=O)[O-])nn1CC(=O)Nc1ccc(Cl)cc1Cl,.
O=S(=O)(c1ccccc1)c1nc2ccccc2nc1/C=C/c1ccccc1Cl,.
O=C1NN(c2cccc(C(F)(F)F)c2)C(=O)/C1=C\c1ccc(Br)cc1,.
CCC1(C)Cc2c(sc(N)c2C(=O)O)CO1 (stereo not drawn),.
O=C(O)c1ccc(-c2ccc(CC3=NC(=O)N(Cc4ccccc4F)C3=O)o2)cc1Cl,.
O=S(=O)(Nc1ccc(-c2cn3ccccc3n2)cc1)c1ccc2cccc3c2c1CC3,.
Cc1cccc(CN2CCC(C(=O)Nc3ccccc3)CC2)c1,.
CC(=O)c1c(C)nn(Cc2nc(-c3c(C)ncc4c3CCNC4)no2)c1C,.
O=C1C=NN(c2ccccc2)C(=O)C1Sc1ccccc1 (stereo not drawn),.
